# Measured values from PubChem BioAssay (EPA / NIEHS).
# Inconclusive results are not listed. Activity calls are given as the source filed them. The calls were made as follows, unless noted: active = hit-call score of the fitted dose curve at least 0.9, where 1 is the maximum; inconclusive = response in the unintended direction; inactive = score below 0.9.
# Columns and labels:
# [1] = target: Androgen receptor (Homo sapiens) (UniProt P10275); assay: ATG_AR_TRANS: Attagene TRANS-FACTORIAL HepG2 Assay for human Androgen Receptor (AR) (AID 2282973); conditions: HepG2 Attagene TRANS-FACTORIAL AR reporter transcription
# In short: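 HepG2 cells transiently transfected with multiplexed GAL4-UAS reporter units and chimeric NR-Gal4 fusion; 24 h compound exposure. Reporter mRNA measured by RT-PCR, 6-FAM labelling, HpaI digestion and capillary electrophoresis; gain-of-signal fitted relative to DMSO baseline.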
# [2] = Tanguay_ZF_120hpf_MUSC: Oregon State University Tanguay Lab 120 Hour Post-fertilization zebrafish Assay for Muscle Malformation (AID 2284401; active = hit-call score of the fitted dose curve at least 0.9, where 1 is the maximum; inactive = score below 0.9)
# In short: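 Dechorionated Tropical 5D wild-type zebrafish embryos exposed statically from 6 to 120 hpf at 28C, one per well, in 0.64% DMSO. Muscle malformation scored present/absent by brightfield microscopy at 120 hpf, fitted against DMSO.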
# Androgen receptor (Homo sapiens), sequence (P10275 whole entry, looked up, the tested form may be a part): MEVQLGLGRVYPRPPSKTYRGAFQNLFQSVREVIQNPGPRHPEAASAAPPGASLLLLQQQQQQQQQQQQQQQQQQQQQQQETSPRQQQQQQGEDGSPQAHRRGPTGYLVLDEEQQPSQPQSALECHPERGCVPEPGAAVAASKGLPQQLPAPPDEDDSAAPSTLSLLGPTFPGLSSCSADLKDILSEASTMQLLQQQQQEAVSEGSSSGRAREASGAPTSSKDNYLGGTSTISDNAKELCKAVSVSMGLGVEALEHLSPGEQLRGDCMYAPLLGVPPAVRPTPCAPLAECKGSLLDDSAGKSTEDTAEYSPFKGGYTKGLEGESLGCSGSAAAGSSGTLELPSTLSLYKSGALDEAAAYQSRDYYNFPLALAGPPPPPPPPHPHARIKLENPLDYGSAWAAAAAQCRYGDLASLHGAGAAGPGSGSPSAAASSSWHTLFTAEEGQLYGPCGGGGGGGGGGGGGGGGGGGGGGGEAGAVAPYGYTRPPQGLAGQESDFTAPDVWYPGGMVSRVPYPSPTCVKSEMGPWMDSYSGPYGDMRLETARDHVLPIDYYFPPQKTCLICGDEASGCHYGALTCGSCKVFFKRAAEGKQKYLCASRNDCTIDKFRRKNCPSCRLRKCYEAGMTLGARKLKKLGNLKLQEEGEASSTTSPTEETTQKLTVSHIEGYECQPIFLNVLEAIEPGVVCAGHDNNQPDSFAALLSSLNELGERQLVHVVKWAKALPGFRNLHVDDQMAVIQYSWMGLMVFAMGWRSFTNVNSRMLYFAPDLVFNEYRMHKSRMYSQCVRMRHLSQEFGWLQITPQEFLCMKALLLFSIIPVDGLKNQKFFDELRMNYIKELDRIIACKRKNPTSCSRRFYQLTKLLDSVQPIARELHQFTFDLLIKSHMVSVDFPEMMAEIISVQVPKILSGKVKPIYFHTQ
Structure (SMILES),outcome [1],outcome [2],AC50 [2]
C=CC(=O)OCC(F)(F)C(F)(F)C(F)(F)C(F)(F)COC(=O)C=C,inactive,inactive,–
OC(O)C(F)(F)C(F)(F)F,inactive,inactive,–
OCCCC(F)(F)C(F)(F)C(F)(F)C(F)(F)C(F)(F)C(F)(F)C(F)(F)C(F)(F)F,inactive,inactive,–
FC(F)(F)C(F)(F)C(F)(F)C(F)(F)C(F)(F)C(F)(F)C(F)(F)C(F)(F)CCS,inactive,inactive,–
OCC(F)(F)C(F)(F)C(F)(F)C(F)(F)C(F)(F)C(F)(F)F,inactive,inactive,–
NCC(F)(F)C(F)(F)C(F)(F)C(F)(F)F,inactive,inactive,–
FC(F)(F)C(F)(F)CNCC(F)(F)C(F)(F)F,inactive,inactive,–
OCC(F)(F)C(F)(F)C(F)(F)C(F)(F)C(F)(F)C(F)(F)C(F)(F)C(F)(F)C(F)(F)C(F)(F)C(F)(F)F,inactive,inactive,–
FC(F)(F)C(F)(F)C(F)(F)CI,inactive,inactive,–
O=C(O)C(F)(F)C(F)(F)C(F)(F)C(F)(F)C(F)(F)C(F)(F)C(F)(F)C(F)(F)Cl,inactive,–,39.3 µM (active)
OCC(O)CC(F)(F)C(F)(F)C(F)(F)C(F)(F)C(F)(F)C(F)(F)C(F)(F)C(F)(F)F (stereo not drawn),inactive,inactive,–
O=C(O)C(F)(F)C(F)(F)C(F)(F)C(F)(F)C(F)(F)C(F)(F)C(F)(F)C(F)(F)C(F)(F)C(F)(F)C(F)(F)C(F)(F)C(F)(F)F,inactive,inactive,–
FC(F)(F)C(F)(F)C(F)(F)N(C(F)(F)C(F)(F)C(F)(F)F)C(F)(F)C(F)(F)C(F)(F)F,inactive,inactive,–
N=C(N)C(F)(F)C(F)(F)C(F)(F)C(F)(F)C(F)(F)C(F)(F)C(F)(F)F,inactive,inactive,–
O=C(Cl)C(F)(F)C(F)(F)C(F)(F)C(=O)Cl,inactive,inactive,–
OCCCCC(F)(F)C(F)(F)C(F)(F)C(F)(F)F,inactive,inactive,–
NC(=O)C(F)(F)C(F)(F)C(F)(F)C(F)F,inactive,inactive,–

Structure (SMILES),outcome [1],outcome [2],AC50 [2]
FC(F)(F)C(F)(F)C(F)(F)C(F)(F)C(F)(F)CCI,inactive,inactive,–
O=S(=O)(O)C(F)(F)C(F)(F)C(F)(F)C(F)(F)C(F)(F)C(F)(F)C(F)(F)F,inactive,inactive,–
FC(F)(F)C(F)(F)C(F)(F)C(F)(F)C(F)(F)C(F)(F)C(F)(F)C(F)(F)F,inactive,inactive,–
C=CC(=O)OCC(F)(F)C(F)(F)C(F)(F)C(F)(F)C(F)(F)C(F)(F)C(F)(F)F,inactive,inactive,–
FC(F)(F)C(F)(F)C(F)(F)C(F)(F)C(F)(F)C(F)(F)C(F)(F)I,inactive,inactive,–
O=C(O)C(F)(F)C(F)(F)C(F)(F)F,inactive,inactive,–
CO[Si](C)(CCC(F)(F)C(F)(F)C(F)(F)C(F)(F)C(F)(F)C(F)(F)F)OC,inactive,inactive,–
C=CC(F)(F)C(F)(F)C(F)(F)C(F)(F)C(F)(F)C(F)(F)C(F)(F)C(F)(F)F,inactive,inactive,–
FC(F)(F)C(F)(F)C(F)(F)C(F)(F)C(F)(F)C(F)(F)C(F)(F)Br,inactive,inactive,–
O=S(=O)(OCC(F)(F)F)C(F)(F)C(F)(F)C(F)(F)C(F)(F)F,inactive,inactive,–
CNS(=O)(=O)C(F)(F)C(F)(F)C(F)(F)C(F)(F)C(F)(F)C(F)(F)C(F)(F)C(F)(F)F,inactive,inactive,–
O=P(O)(O)CCC(F)(F)C(F)(F)C(F)(F)C(F)(F)C(F)(F)C(F)(F)F,inactive,inactive,–
O=C(CC(=O)C(F)(F)C(F)(F)F)C(F)(F)F,inactive,inactive,–
OCC(F)(F)C(F)(F)C(F)(F)F,inactive,inactive,–
O=P(O)(O)OCCC(F)(F)C(F)(F)C(F)(F)C(F)(F)C(F)(F)C(F)(F)F,inactive,inactive,–
CCN(CCO)S(=O)(=O)C(F)(F)C(F)(F)C(F)(F)C(F)(F)C(F)(F)C(F)(F)C(F)(F)C(F)(F)F,inactive,inactive,–
CCO[Si](CCC(F)(F)C(F)(F)C(F)(F)C(F)(F)C(F)(F)C(F)(F)F)(OCC)OCC,inactive,inactive,–
